± gives the standard deviation of the averaged measurements. In all, about 25,000 sequences were measured (“ln(normalized median fluorescence intensity)”: median about 8.6, highest 2% from about 10 on). The list comes from a sample in which the highest values are over-represented; it also holds similar and randomly drawn sequences.
Test system: PfAP2-EXP AP2 domain (GST-tagged)
Experiment: gcPBM binding intensity (ln(normalized median fluorescence intensity)); higher = stronger DNA binding
In short: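 After 1 h on an Agilent 4 × 180k array of primer-extended double-stranded 36-bp intergenic genomic probes and negative controls, bound GST-tagged P. falciparum DNA-binding domains were detected with Alexa488 anti-GST antibody and scanned at 488 nm. The domains had been expressed in E. coli, and binding took place in 1× PBS with 1% milk, 0.2 mg/ml BSA, 0.5% salmon testes DNA and 0.03% Triton X-100. Binding intensity is the highest Masliner-normalised natural-log median intensity across replicate spots of either probe orientation.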

In order of falling “gcPBM binding intensity (ln)” value:
1. TGGGAAAAAATATATGCACACCCCCCAAAAAAAAAA [CACACA_site8696]  11.1 ± 0.35
2. GGAAAAAATATATGCACACCCCCCAAAAAAAAAAAA [CACACA_site2222]  10.95 ± 0.099
3. AAAAAAAAAAAAAAAACACACATATATATATATATA [CACACA_site2436]  10.4 ± 0.11
4. TATAAGCAAAAACACACACACATATATATATATATA [CACACA_site3804]  10.3 ± 0.28
5. AAAACAAACAGACACACACACATATATATATATATA [CACACA_site3655]  10.3 ± 0.21
6. TATGTGCCAAAACACACACACATATATATATATATA [CACACA_site469]  10.2 ± 0.11
7. AAAAAAACACACACATATATATATATATATATATAT [GTGCAC_negctrl_site498]  10.2 ± 0.41
8. AAAACATACATATATACACACATATATATATATATA [CACACA_site1852]  10.2 ± 0.23
9. CATATATAAAAAAACACACACATATATATATATATA [CACACA_site1195]  10.2 ± 0.61
10. TGCATATACGCAAGCACACATATATATATATATATA [CACACA_site1069]  10.2 ± 0.51
11. TGCATATACTCAAGCACACATATATATATATATATA [CACACA_site4733]  10.2 ± 0.33
12. TTTAAGCAAAAACACACACACATATATATATATATA [CACACA_site349]  10.1 ± 0.41
13. AAACAAAAAAAATAAGCACACATATATATATATATA [CACACA_site8173]  10.1 ± 0.26
14. TATGCATATACACAAGCACACATATATATATATATA [CACACA_site8266]  10.1 ± 0.32
15. AAAACAGACAAACACACACACACATATATATATATA [CACACA_site3393]  10.1 ± 0.49
16. AAAAAAAAAAAACATACACACACATATATATATATA [CACACA_site8452]  10 ± 0.54
17. AACACACACATATATATATATATATATATATATATA [GTGCAC_negctrl_site573]  10 ± 0.47
18. AAAAAACAAAAACACACACACACATATATATATATA [CACACA_site3654]  9.94 ± 0.36
19. ATTATGTGCCAATACACACACACATATATATATATA [CACACA_site468]  9.91 ± 0.44
20. ACAGCTCTAGGACATGCATGTTATATAGAAAAAGAG [TGCATGCA_site703]  9.59 ± 0.32
21. TACGTTCTGATATATACACACCTGGTATTAATTATG [CACACA_site7113]  8.93 ± 0.46
22. TTAAAAAAATATAATACACACCAAAAATATGCACAT [CACACA_site5209]  8.85 ± 0.35
23. ATTTCCTGGCTACTGTGTACTGACCTCCAGACTGCT [XGTACX_site2005]  8.81 ± 0.55
24. ATTTTCATGATAAAGGTGCAATTATTTTTATAAGAA  8.74 ± 0.13
25. AAAAAAAACAGACACACACACATACAAAATATATAT [CACACA_site1449]  8.73 ± 0.47
26. AAAAAAAAAAAAAACACACACACACCCAAATATATA [CACACA_site1169]  8.71 ± 0.3
27. AAAAAAAAATTAAAATGTACACATAAAAAAAAAAAA [XGTACX_site794]  8.64 ± 0.42
28. TATTATAAATAAATAGAAAAAAAAATGATAAATGGA [CACACA_negctrl_site865]  8.62 ± 0.42
29. ATAATATAAATATGCACACAAATTATTACCCAAAAA [CACACA_site2524]  8.56 ± 0.2
30. AAAAAAAAAAAAAACACACATACATACATACATATA [CACACA_site4121]  8.55 ± 0.16
31. TTATACAACAAGAAAATTATAAAATGTAACATATAT [GTGCAC_negctrl_site406]  8.53 ± 0.42
32. ATTTTTAATCATTTACAACCTAGTGATTATACAAAT [CACACA_negctrl_site1089]  8.51 ± 0.35
33. ACTACATAATATTTACGTACCTAAAAAATTCTTATA [XGTACX_site509]  8.51 ± 0.33
34. AAAAAAAAAAAGCACACACACATATGCGTATATATA [CACACA_site954]  8.49 ± 0.57
35. AAAAAAAAAAAACACACACACACACCCAAATATATA [CACACA_site150]  8.49 ± 0.61
36. TAATTTAAAAATTCCTGTACTCAGTTTTTTCTATTT [XGTACX_site4961]  8.48 ± 0.39
37. AAAAAAAAAAAACATACACACATACATACATATATA [CACACA_site8222]  8.48 ± 0.4
38. TAAGAAAATATTTATGTATGCATGTCCTAATATTTC [TGCATGCA_site295]  8.44 ± 0.3
39. GCATATATCAAATATCGTACATTTTTTAAATTAAAA [XGTACX_site3994]  8.42 ± 0.47
40. TATATTTATAGACACACACACAAAAAAAAAAAAAAA [CACACA_site6818]  8.37 ± 0.31
41. ATTATTGTTTATTGATTTTTGTTAAAATAGGAAATT [GTGCAC_negctrl_site181]  8.37 ± 0.4
42. TTGCCTTAAAAAGGAACACACATGCTTTTTTTAGTT [CACACA_site938]  8.37 ± 0.45
43. AACTATAATTAAAGGATGCACTTGAAGGCATTTCAA [GTGCAC_site9689]  8.34 ± 0.35
44. AAAAAAAAAAAAAAAACACACATATATGTATATATA [CACACA_site3276]  8.28 ± 0.5
45. TTTATAATTTATATCACACATATATCTGTAATAAAT [CACACA_site5048]  8.24 ± 0.44
46. AAAAAAATCACATAAAATACTTTATTTTATATTATA [GTGCAC_negctrl_site372]  7.89 ± 0.36

— the supplement of paper PMC11417369
